Compound activity deposited in PubChem by National Center for Advancing Translational Sciences (NCATS).
Most compounds without a hit are left out; they make up all but 12% or so of the library.
BAZ2B inh = qHTS Assay for Inhibitors of BAZ2B. Bromodomain adjacent to zinc finger domain protein 2B (Homo sapiens), Q9UIF8. AlphaScreen BAZ2B-H3K14Ac peptide displacement. Potency, µM (doses to about 114 µM), for the others: at the top dose activity change, negative = inhibition, usual class: inhibitors. hit rate 4.4% among 360,000. AID 504333, 2011; also: % is scaled to controls: 0 for no effect and ±100 for the full control effect; nearly all actives have a fitted effect of over 60% in size
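AlphaScreen displacement of biotin-H3(5-23)K14Ac peptide (50 nM final) from BAZ2B (50 nM final) in PBS pH 7.4, 0.01% Tween-20; complex preformed 30 min RT, then compounds (top 110 uM) 30 min RT, beads 20 min dark.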
Sfp PPTase inh = qHTS Assay for Inhibitors of Bacillus subtilis Sfp phosphopantetheinyl transferase (PPTase); hit rate 3.5% among 310,000; Biochemical Sfp PPTase activity, qHTS; Potency, µM, without a hit: largest response in the series, negative = inhibition, actives largely listed as inhibitors;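 also: the enzyme is Sfp with the accession as filed and its product quenches rhodamine fluorescence; 0% = enzyme reaction without inhibitor and -100% = no enzyme wells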
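Buffer: 50 mM Hepes-Na pH 7.6, 10 mM MgCl2, 0.01% Nonidet P-40, 0.01% BSA. Enzyme 15 nM, pre-exposed to compound 15 min; substrates then added and fluorescence change tracked over 30 min.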
JMJD2A Tudor inh = qHTS Assay for Inhibitors of JMJD2A-Tudor Domain; AlphaScreen JMJD2A-Tudor / H3K4me3 peptide binding; AID 504339, 2011; Potency, µM (doses to about 114 µM), inactives show at the top dose activity change, negative = inhibition, usual class: inhibitors; hit rate 4.4% among 390,000; also: % is scaled to controls: 0 for no effect and ±100 for the full control effect; nearly all actives have a fitted effect of over 50% in size
Target sequence (O75164 whole entry, looked up, the tested form may be a part): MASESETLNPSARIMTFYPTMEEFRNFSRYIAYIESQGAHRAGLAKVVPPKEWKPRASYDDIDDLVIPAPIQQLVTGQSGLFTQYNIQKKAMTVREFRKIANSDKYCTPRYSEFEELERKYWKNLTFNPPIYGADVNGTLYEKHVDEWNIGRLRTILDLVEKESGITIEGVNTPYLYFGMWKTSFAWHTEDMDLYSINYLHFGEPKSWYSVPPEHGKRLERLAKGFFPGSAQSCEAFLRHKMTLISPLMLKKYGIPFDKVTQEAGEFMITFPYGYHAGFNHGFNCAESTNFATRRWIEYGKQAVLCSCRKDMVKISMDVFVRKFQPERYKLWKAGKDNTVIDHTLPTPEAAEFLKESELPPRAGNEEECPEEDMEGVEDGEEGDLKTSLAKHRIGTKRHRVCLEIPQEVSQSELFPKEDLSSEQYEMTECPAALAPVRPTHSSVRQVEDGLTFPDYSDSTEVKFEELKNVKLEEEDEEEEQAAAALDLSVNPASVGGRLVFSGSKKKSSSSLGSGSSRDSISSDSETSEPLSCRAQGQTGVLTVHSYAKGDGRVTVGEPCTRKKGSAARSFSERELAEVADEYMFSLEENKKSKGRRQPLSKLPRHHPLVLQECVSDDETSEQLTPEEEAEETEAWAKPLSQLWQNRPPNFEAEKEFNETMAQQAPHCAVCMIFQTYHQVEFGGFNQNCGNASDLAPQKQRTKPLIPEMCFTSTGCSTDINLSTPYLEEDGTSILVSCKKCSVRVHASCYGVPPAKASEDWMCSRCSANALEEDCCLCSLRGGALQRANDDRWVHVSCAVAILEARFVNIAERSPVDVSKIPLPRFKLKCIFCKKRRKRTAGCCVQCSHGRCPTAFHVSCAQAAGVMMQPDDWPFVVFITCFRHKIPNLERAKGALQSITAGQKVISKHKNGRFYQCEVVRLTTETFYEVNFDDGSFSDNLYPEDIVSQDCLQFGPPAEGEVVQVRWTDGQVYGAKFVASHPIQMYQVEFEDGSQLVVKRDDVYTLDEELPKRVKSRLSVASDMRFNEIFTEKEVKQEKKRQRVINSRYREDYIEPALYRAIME
HP1b chromo inh = HTS for Inhibitors of HP1-beta Chromodomain Interactions with Methylated Histone Tails | AlphaScreen HP1-beta / biotin-H3K9me3 peptide binding | Potency, µM (doses to about 114 µM), inactives show at the top dose activity change, negative = inhibition, usual class: inhibitors | hit rate 0.56% among 390,000 | AID 540317, 2011; also: nearly all actives have a fitted effect of over 70% in size
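AlphaScreen: HP1-beta (50 nM) preformed 30 min with biotin-H3(1-18)K9me3 peptide (50 nM) in PBS pH 7.4, 0.01% Tween-20. Compound added for 30 min at RT, then streptavidin donor/nickel chelate acceptor beads (10 ug/mL) for 30 min.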
G9a block = qHTS Assay for Inhibitors of Histone Lysine Methyltransferase G9a | Histone-lysine N-methyltransferase EHMT2 (Homo sapiens), Q96KQ7 | G9a H3K9 monomethylation, AlphaScreen, 2 h | Potency, µM (doses to about 102 µM), for the others: top-dose activity, negative = inhibition, actives largely listed as inhibitors | hit rate 8.8% among 350,000; also: % is scaled to controls: 0 for no effect and ±100 for the full control effect; nearly all actives have a fitted effect of over 75% in size
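Chemiluminescent proximity detection of H3K9 monomethylation, read after 10 min bead incubation in the dark. Reaction: 20 nM G9a, 500 nM biotin-H3K9 peptide, 20 uM SAM cofactor, 2 h, room temperature, following 15 min enzyme-compound preincubation.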
TDP1 inh = qHTS Assay for Inhibitors of Tyrosyl-DNA Phosphodiesterase (TDP1). hit rate 0.28% among 350,000. Potency, µM (titrated, usually from 130 µM), inactives show at the highest dose activity change, negative = inhibition, usual class: inhibitors. recombinant TDP1, AlphaScreen DNA substrate cleavage; also: % is scaled to controls: 0 for no effect and ±100 for the full control effect; nearly all actives have a fitted effect of over 40% in size
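AlphaScreen read-out: signal falls as enzyme removes the 3' tyrosine-FITC from a 5'-biotinylated DNA oligo (15 nM, 5 min, RT). Enzyme was E. coli-made recombinant Tdp1 at 1 nM, exposed to compound for 15 min beforehand; beads 10 ug/ml, 10 min.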
The depositor's hits bear a star; ? = inconclusive; / = no result given; [ ] = dose if it differs, or a comment. Calls follow the shape of the dose curve; as a rule, active = well fitted curve in the direction sought with a large enough effect; inconclusive = small, poorly fitted or top-dose-only effect, or another doubt; inactive = no such curve, though single readings can be large; an effect the other way counts as inactive or inconclusive. Potency is read from the fitted curve at half-maximal effect.

SMILES | BAZ2B inh | Sfp PPTase inh | JMJD2A Tudor inh | HP1b chromo inh | G9a block | TDP1 inh
CC(=O)Nc1ccc(C(=O)NCC(=O)OCc2ccccc2F)cc1 | -22% | 23% | -4% | 34% | -6% | 1%
COC(=O)c1ccc(NC(=O)C(=O)NCCc2sc3nc(-c4ccc(OC)cc4)nn3c2C)cc1 | 4% | / | -5% | 30% | 3%[59 µM] | 0%
COc1ccc(-c2cc(C(F)(F)F)n3nc(C)c(-c4ccccc4)c3n2)cc1OC | 5% | / | 6% | 36% | 8%[59 µM] | -1%
COc1cc2c(cc1OC)CN(Cc1cc(=O)oc3c(C)c(C)ccc13)CC2 | -25% | 1% | -30% | 22% | 25µM* | 0%
Cc1ccc(N2CCN(C3=NC(=O)/C(=C\c4cn[nH]c4-c4ccccc4)S3)CC2)cc1 | -4% | -4% | 50µM* | -4% | -5%[59 µM] | -4%
CC(C)C[C@H](NC(=O)[C@H](CCCCN)NC(=O)CNC(=O)[C@H](CC(C)C)NC(=O)[C@@H](NC(=O)[C@@H]1CSSC[C@H](N)C(=O)N[C@@H](CO)C(=O)N[C@@H](CC(N)=O)C(=O)N[C@@H](CC(C)C)C(=O)N[C@@H](CO)C(=O)N[C@@H]([C@@H](C)O)C(=O)N1)C(C)C)C(=O)N[C@@H](CO)C(=O)N[C@@H](CCC(N)=O)C(=O)N[C@@H](CCC(=O)O)C(=O)N[C@@H](CC(C)C)C(=O)N[C@@H](Cc1cnc[nH]1)C(=O)N[C@@H](CCCCN)C(=O)N[C@@H](CC(C)C)C(=O)N[C@@H](CCC(N)=O)C(=O)N[C@H](C(=O)N[C@@H](Cc1ccc(O)cc1)C(=O)N1CCC[C@H]1C(=O)N[C@@H](CCCNC(=N)N)C(=O)N[C@H](C(=O)N[C@@H](CC(N)=O)C(=O)N[C@H](C(=O)NCC(=O)N[C@@H](CO)C(=O)NCC(=O)N[C@H](C(=O)N1CCC[C@H]1C(N)=O)[C@@H](C)O)[C@@H](C)O)[C@@H](C)O)[C@@H](C)O | / | -6% | / | / | / | 13%
N#CCCn1cnc2c(=S)nc[nH]c21 | -33% | ? | 35µM* | 7% | ? | 1%
COc1ccccc1NC(=O)CSc1nc(-c2ccc(C(C)(C)C)cc2)c(C#N)c(=O)[nH]1 | 79µM* | / | -34% | 26% | -51%[59 µM] | 5%
CC(=O)N1CCN(S(=O)(=O)c2cccc(C(=O)Nc3ccc(OC(F)F)cc3)c2)CC1 | -2% | -4% | -7% | 22% | 34% | 12%[0.0935 µM]
Fc1ccc(-n2[nH]nnc2=S)cc1N1CCCC1 | ? | 79µM* | 79µM* | ? | ? | 10%
COCCN(C(=O)c1ccc(OCC(C)C)cc1)c1c(N)n(Cc2ccccc2)c(=O)[nH]c1=O | -1% | / | -8% | 12% | 35µM* | -8%
O=C(NCc1ccccc1Cl)c1cnc2sc(N3CCOCC3)nn2c1=O | -3% | / | -5% | 16% | -17%[59 µM] | 5%
N#Cc1cccc(NC(=O)N2CC3(CCN(C(=O)c4cc(C(F)(F)F)cc(C(F)(F)F)c4)CC3)C2)c1 | / | 8% | / | / | -6%[12.7 µM] | /
CCN(CC)c1ccc(C(=O)Nc2cccc(F)c2)cc1 | -7% | 17% | -17% | 19% | -13%[59 µM] | 2%
Cc1ccc(N2CCN(/N=C/c3ccccc3)CC2)cc1 | -37% | 19% | -26% | 13% | 2% | 5%
O=C(NCC1CCCO1)c1cc2cc(F)ccc2[nH]1 (configuration not stated) | -9% | 8% | -9% | 21% | 2% | /
O=c1[nH]c2ccc(NCc3ccc(-c4cccc(Cl)c4)o3)cc2[nH]1 | -10% | / | -28% | 18% | ? | -6%
Cc1cccc(C(=O)Nc2ccc(N3CCC(CCN4CCOCC4)CC3)c(C(=O)O)c2)c1 | 32µM* | / | -25% | 16% | -6%[12.7 µM] | 25µM*
CC(c1ccccc1)n1c(-c2cccs2)nc2c(c(=O)c3ccccc3n2C)c1=O (configuration not stated) | ? | 79µM* | -20% | 8% | 32%[12.7 µM] | /
CC(C)CN1CC[C@@]2(CCCN(S(=O)(=O)c3ccccc3)C2)C1 | / | 7% | / | / | 1%[12.7 µM] | /
O=C(CCNC(=O)c1ccc(Br)cc1)Nc1nccs1 | -4% | 24% | 0% | 21% | 12% | 5%
Cc1ccc(NC(=O)Cc2cccs2)cc1Cl | -2% | -1% | 14% | 82% | 6% | 1%
N#Cc1c(-c2ccccc2)cc(-c2ccco2)c(C#N)c1N | -1% | 35µM* | / | / | ? | 5%
CSc1nnc(-c2cccc(NC(=O)c3ccccc3)c2)n1C | -25% | 1% | -3% | 25% | 50µM* | -1%
CCOc1ccccc1CN1CCc2nc(N3CCN(c4ccccc4F)CC3)ncc2C1 | 56µM* | / | 79µM* | -5% | ? | 6%
SMILES | BAZ2B inh | Sfp PPTase inh | JMJD2A Tudor inh | HP1b chromo inh | G9a block | TDP1 inh
N#Cc1ccccc1NC(=S)NC(=O)c1cccs1 | -13% | 32µM* | -25% | -7%[57 µM] | 11µM* | 1%
Cc1cccc(NC(=S)NNC(=O)c2ccccc2Br)c1 | 12% | -4% | -15% | 5% | 5µM* | 11%
CCCCCCn1c(SCC(=O)OC)nc2c1c(=O)[nH]c(=O)n2C | -1% | 16µM* | ? | ? | 1.6µM* | 4%
C[C@H](CO)N1C[C@H](C)[C@@H](CN(C)Cc2ccccc2)Oc2ccc(NC(=O)CCCCCC(=O)Nc3ccccc3N)cc2C1=O | / | / | -24% | 27% | / | 1%
Cc1nc2c(C)cccc2c(SC(=N)N)c1CC=C(Cl)Cl | ? | ? | ? | 59% | 7.9µM* | 5%
Cc1cccc(C(=O)Nc2cccc3c2CCCC3)c1 | -4% | 23% | -3% | 38% | / | /
O=[N+]([O-])c1cccc(-c2nnc(-c3ccccc3)o2)c1 | -33% | 12% | -15% | 22% | -3% | 0%
O=C(Nc1ccc(O)cc1C(=O)O)c1ccc2c(c1)C(=O)N(Cc1ccco1)C2=O | 50µM* | 0% | ? | -9% | ? | 9%
COc1ccc(NC(=O)NC(C)c2ccccc2)cc1 (configuration not stated) | -11% | 21% | -14% | 18% | 16% | 3%
CCOC(=O)c1cc(S(=O)(=O)N2CCN(c3ccc(C(C)=O)cc3)CC2)[nH]n1 | ? | / | -9% | 21%[57 µM] | 13µM* | 2%
O=C(N/N=C/c1cc([N+](=O)[O-])ccc1O)C1CCCCC1 | -33% | 22% | -20% | 32% | 10%[59 µM] | 10%
COc1ccc(C(C[N+](=O)[O-])c2c(C)cc3ccccn23)cc1 (configuration not stated) | ? | 6% | ? | -17% | 35µM* | 6%
O=C(CO/N=C/c1cccc([N+](=O)[O-])c1)NC1CCCCC1 | -1% | -20% | 0% | 14% | ? | 3%
Cc1oc(C(C)(C)C)cc1C(=O)Nc1ccc(N2CCOCC2)cc1 | -25% | 0% | -17% | -10% | 45µM* | 5%
COCCn1nnnc1CN(Cc1cc2cc(OC)c(OC)cc2[nH]c1=O)C1CCCC1 | 33% | -3% | 1% | 25% | 18%[59 µM] | 4%
COc1ccc(CC(=O)NCc2n[nH]c(=S)n2C)cc1 | 0% | -26% | ? | 32% | 45µM* | -6%
